Data reported in PubChem BioAssay (NCI).
The panel holds about 79,000 compounds, 15% with a hit somewhere; the sample as a whole holds those more often. Activity calls are given as the source filed them. Rule as the data show it: active = growth inhibition above about 70%; inactive = the rest.

Experiments:
[1] = NCI Yeast Anticancer Drug Screen. Data for the rad50 strain (AID 155);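 also: 0% = growth of vehicle-only cultures of the same strain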; conditions: S. cerevisiae rad50 strain growth inhibition; at 50.0 µM; stronger effect = higher value
How it was run: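 Relative growth inhibition (compound vs vehicle) was measured in yeast with a defined repair-gene alteration.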

[2] = NCI Yeast Anticancer Drug Screen. Data for the mec2-1 strain (AID 157); conditions: S. cerevisiae mec2-1 strain, at 50.0 µM, stronger effect = higher value
How it was run: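 Mutant yeast (mec2-1) grown with compound; growth inhibition relative to vehicle control reported.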

[3] = NCI Yeast Anticancer Drug Screen. Data for the sgs1 mgt1 strain (AID 161);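 also: 0% = growth of cultures given vehicle only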; conditions: S. cerevisiae sgs1 mgt1 strain, at 50.0 µM, stronger effect = higher value
How it was run: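 Compounds are added to genetically altered yeast, and growth is compared with cultures given vehicle alone to give percent inhibition.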

[4] = NCI Yeast Anticancer Drug Screen. Data for the cln2 rad14 strain (AID 165);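 also: 0% = growth equal to vehicle treated cultures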; conditions: S. cerevisiae cln2 rad14 strain, at 50.0 µM, stronger effect = higher value
How it was run: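 Readout is yeast growth inhibition versus vehicle-treated controls, using a strain with cln2 and rad14 alterations exposed to compound.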

[5] = NCI Yeast Anticancer Drug Screen. Data for the bub3 strain (AID 167); conditions: S. cerevisiae bub3 mutant strain, at 50.0 µM, stronger effect = higher value
How it was run: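 Screening used yeast with an engineered genetic alteration affecting cell cycle control. Compound-exposed cultures were compared with vehicle cultures, and reduced growth was taken as inhibition.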

[6] = NCI Yeast Anticancer Drug Screen. Data for the mlh1 rad18 strain (AID 175); conditions: S. cerevisiae mlh1 rad18 strain growth inhibition; at 50.0 µM; stronger effect = higher value
How it was run: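 Genetically defined yeast (DNA repair-deficient) exposed to compounds; growth inhibition determined relative to vehicle.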

Row | SMILES | growth inhibition [1] | growth inhibition [2] | growth inhibition [3] | growth inhibition [4] | growth inhibition [5] | growth inhibition [6]
1 | CCCCCCCCCc1cc(=O)c2ccc(OCc3ccccc3)cc2o1 | -42.5% (inactive) | -28.6% (inactive) | -21.1% (inactive) | -11.2% (inactive) | -28.6% (inactive) | -42% (inactive)
2 | COC(=O)c1ccccc1O | -3.4% (inactive) | 2.25% (inactive) | -7.9% (inactive) | -39.4% (inactive) | 1.25% (inactive) | -19.5% (inactive)
3 | COC(=N)C(C)C | 26.4% (inactive) | 14.9% (inactive) | 4.9% (inactive) | 13.1% (inactive) | -6.2% (inactive) | 22.6% (inactive)
4 | c1ccc(-c2nc3cc4ccccc4cc3nc2-c2ccccc2)cc1 | -17.4% (inactive) | -12.6% (inactive) | -4.9% (inactive) | -35.6% (inactive) | -25.9% (inactive) | -18.6% (inactive)
5 | O=C(/C(=C/c1ccc(Cl)cc1)c1ccccc1)c1ccccc1 | 9.2% (inactive) | -28.4% (inactive) | 6.45% (inactive) | 13.9% (inactive) | -21.1% (inactive) | -2.75% (inactive)
6 | CC(=O)C1CC2CCC1C2 (configuration not stated) | 10.4% (inactive) | 12.8% (inactive) | -8.7% (inactive) | -12.4% (inactive) | 1.25% (inactive) | 7.9% (inactive)
7 | O=C1NN=CN2C(=O)CCC12 (configuration not stated) | 26.4% (inactive) | 3.45% (inactive) | 14.3% (inactive) | 4.15% (inactive) | 14.4% (inactive) | -3.4% (inactive)
8 | Cc1cc([O-])c([I+]c2ccccc2)c(=O)[nH]1 | 93.3% (active) | 66.8% (inactive) | 97.8% (active) | 95.6% (active) | 95.5% (active) | 90.2% (active)
9 | O=CC(=O)c1ccc(Cl)cc1 | 1.9% (inactive) | 5.5% (inactive) | 8.4% (inactive) | 31.1% (inactive) | -9.5% (inactive) | 14.8% (inactive)
10 | COC(=O)C(CCc1ccccc1[N+](=O)[O-])C(=O)OC | 38.6% (inactive) | 10.8% (inactive) | 11.7% (inactive) | -4.45% (inactive) | 43% (inactive) | 34.1% (inactive)
11 | CCOC(=O)C1C2CC3C(CC21C)C3(C)C (configuration not stated) | -6.1% (inactive) | -6.65% (inactive) | -12.9% (inactive) | -2.5% (inactive) | -20.6% (inactive) | 1% (inactive)
12 | Cc1c(Cl)c(N)c(Cl)c(Cl)c1Cl | 15.7% (inactive) | -4.5% (inactive) | 19.1% (inactive) | -7.3% (inactive) | 28.6% (inactive) | 8.75% (inactive)
13 | CCOC(=O)CCc1cnc[nH]1 | -60.5% (inactive) | -8.95% (inactive) | -3.05% (inactive) | -14.1% (inactive) | -4.55% (inactive) | -0.75% (inactive)
14 | Cc1c(Cl)cccc1NC(=O)Nc1ccccc1 | -1.35% (inactive) | 3.3% (inactive) | -6.25% (inactive) | -8.1% (inactive) | 4.1% (inactive) | 7.65% (inactive)
15 | COc1cccc2c1C(=O)c1c(OC)c(CBr)cc(OC)c1C2=O | 37.6% (inactive) | 9.55% (inactive) | 15.9% (inactive) | -36.6% (inactive) | -7.85% (inactive) | 15.5% (inactive)
16 | CC(=O)Nc1c([N+](=O)[O-])cc(O)cc1[N+](=O)[O-] | -17.9% (inactive) | -15.7% (inactive) | 12.3% (inactive) | -26.3% (inactive) | -16.9% (inactive) | -8.45% (inactive)
17 | COc1ccccc1OC(C)=O | -5.2% (inactive) | -14.4% (inactive) | -2.3% (inactive) | -8.2% (inactive) | -1.35% (inactive) | 17.9% (inactive)
18 | N#CC1=C(O)NC(O)=C(C#N)C12C(=O)Nc1ccccc12 | 4.1% (inactive) | 2.85% (inactive) | 2.05% (inactive) | 3.15% (inactive) | 13.2% (inactive) | 10.3% (inactive)
19 | COC1CC(OC2CCC3(C)C(=CCC4C3C(OC(C)=O)C(OC(=O)CC(C)C)C3(C)C(C(C)=O)CCC43O)C2)OC(C)C1OC1CC(OC)C(OC2CC(OC)C(OC3OC(C)C(O)C(OC)C3O)C(C)O2)C(C)O1 (configuration not stated) | 31.3% (inactive) | 6.55% (inactive) | 21.4% (inactive) | 16.9% (inactive) | -1.9% (inactive) | -83.5% (inactive)

Row | SMILES | growth inhibition [1] | growth inhibition [2] | growth inhibition [3] | growth inhibition [4] | growth inhibition [5] | growth inhibition [6]
20 | CC1CCCCC1NC(=O)c1ccccc1 (configuration not stated) | -12% (inactive) | -10.6% (inactive) | -5.2% (inactive) | -34.8% (inactive) | -13.7% (inactive) | -3.1% (inactive)
21 | CCCCn1[nH]c(=O)ccc1=O | 16.9% (inactive) | 7.6% (inactive) | 1.9% (inactive) | 11.4% (inactive) | -8.45% (inactive) | -3.3% (inactive)
22 | O=C1OC(/C=C/c2ccccc2)C(=O)C1=O (configuration not stated) | -4% (inactive) | -4.55% (inactive) | -3.9% (inactive) | 25.4% (inactive) | -9.75% (inactive) | -9.95% (inactive)
23 | Nc1ccc(CCCCc2ccc(Cl)cc2Cl)cc1 | 98.2% (active) | 98.2% (active) | 98.5% (active) | 98.1% (active) | 98% (active) | 98% (active)
24 | CCCCN(CCCC)CC(O)c1cc(Cc2ccccc2)nc2c(Cl)cc(Cl)cc12 (configuration not stated) | 95.3% (active) | 95.5% (active) | 96.8% (active) | 89.8% (active) | 95% (active) | 96.2% (active)
25 | CCCCCCCCCC[n+]1cccc(C(N)=O)c1 | 3.7% (inactive) | -17.2% (inactive) | 13.8% (inactive) | 3.75% (inactive) | -1.05% (inactive) | 28.9% (inactive)
26 | COC(=O)C(=O)C1(c2ccccc2)CCCC(CN(C)C)=C1O (configuration not stated) | 3.35% (inactive) | -0.15% (inactive) | 2.65% (inactive) | -4.95% (inactive) | -2.65% (inactive) | -12.7% (inactive)
27 | O=C(CO)c1ccc([N+](=O)[O-])cc1 | 16.8% (inactive) | 34.3% (inactive) | 1.85% (inactive) | 7.5% (inactive) | 13.4% (inactive) | 40.4% (inactive)
28 | COC(=O)C(c1ccccc1)S(=O)(=O)c1ccccc1 (configuration not stated) | -2.75% (inactive) | -13.3% (inactive) | 3.6% (inactive) | -2.75% (inactive) | -21.4% (inactive) | -5.5% (inactive)
29 | CCCCC(CCc1ccccc1)C(=O)NCC (configuration not stated) | -5.1% (inactive) | -11.6% (inactive) | -18.4% (inactive) | -11% (inactive) | -12.3% (inactive) | 5.1% (inactive)
30 | O=C1OCC2C(=O)N3Cc4cc5ccccc5nc4C3CC12 (configuration not stated) | 11.9% (inactive) | 10.2% (inactive) | -2.5% (inactive) | 8.85% (inactive) | -15.8% (inactive) | 9.55% (inactive)
31 | CCCCCCCCCCCCCCCCCC[N+]1(C)CCOCC1 | 99.2% (active) | 99.5% (active) | 99.1% (active) | 98.7% (active) | 99.2% (active) | 99.5% (active)
32 | COc1ccc(OC)c(NC(C)=O)c1 | -30.4% (inactive) | -12.2% (inactive) | -16.3% (inactive) | -3.05% (inactive) | -24.4% (inactive) | -8.55% (inactive)
33 | O=C(Nc1cccc([N+](=O)[O-])c1)C(=O)C(C(=O)c1ccccc1F)C1OC(=O)C2C=CC=CC21 (configuration not stated) | 5.5% (inactive) | 15.9% (inactive) | 16.1% (inactive) | 11.7% (inactive) | -32.9% (inactive) | -19.9% (inactive)
34 | COc1cc(-c2[nH]ncc2CCCC(=O)Nc2ccccc2[N+](=O)[O-])ccc1O | 20.9% (inactive) | -2.75% (inactive) | -14.5% (inactive) | 7.8% (inactive) | -2.75% (inactive) | 18.5% (inactive)
35 | CC12CCCCC1C1=C(CCCC1)CC2 (configuration not stated) | -4.1% (inactive) | -4.95% (inactive) | -5.35% (inactive) | 9.4% (inactive) | 6.7% (inactive) | -17.6% (inactive)
36 | CC1CCC2N(C1)CC1C3(O)CC4(O)C(CCC5C(=O)C(O)CCC54C)C3(O)CC(O)C1(O)C2(C)O (configuration not stated) | 5.5% (inactive) | -26.9% (inactive) | -10.8% (inactive) | 10.9% (inactive) | -9.1% (inactive) | -7.7% (inactive)
37 | CCc1c(C)[nH]c(C2=NCCC2)c1C | -10.6% (inactive) | -9.6% (inactive) | -17.8% (inactive) | -1.6% (inactive) | -13.4% (inactive) | -25.1% (inactive)
